The record followed here is PubChem BioAssay (Tox21).

The nature of experiment [1]: Human pregnane X receptor (PXR) small molecule agonists, qHTS cell viability counter screen (AID 1346977). Note: nearly all actives have a fitted effect of over 50% in size. Note: potency is the fitted concentration of half-maximal effect. A digest of the protocol: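 HepG2 cells stably carrying the PXR-Luc reporter are cultured with 5% charcoal-stripped FBS and treated with compounds for 24hr. CellTiter-Fluor is added at 23hr and fluorescence is read after 1hr.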
(Quantitative high-throughput screening tests each substance at several concentrations.)

The nature of experiment [2]: Caspase-3/7 induction in HepG2 cells by small molecules, qHTS assay (AID 1346978). Note: nearly all actives have a fitted effect of over 15% in size. Note: potency is the fitted concentration of half-maximal effect. A digest of the protocol: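 Wild-type HepG2 cells, 2,000/well, settled 5 hr at 37 C and 5% CO2, then compound-treated for 17 hr; caspase-3/7 activity read by luminescent Caspase-Glo 3/7 after 30 min at room temperature.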
A short description of experiment [3]: Caspase-3/7 induction in CHO-K1 cells by small molecules, qHTS cell viability counter screen (AID 1346979). Note: nearly all actives have a fitted effect of over 35% in size. Note: potency is the fitted concentration of half-maximal effect. A digest of the protocol: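 Seeding: 1,500 CHO-K1 cells/well. Rest: 5hr, 37C. Treatment: compounds in DMSO, 16hr. Read: CellTiter-Fluor, 1hr, fluorescence.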
Experiment [4] can be described thus: Caspase-3/7 induction in CHO-K1 cells by small molecules, qHTS assay (AID 1346980). Note: nearly all actives have a fitted effect of over 15% in size. Note: potency is the fitted concentration of half-maximal effect. A digest of the protocol:
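Wild-type CHO-K1 cells exposed to compounds for 17hr at 37 C, 5% CO2. Caspase-3/7 activity then measured by Caspase-Glo 3/7 luminescence after 30min at room temperature.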

Experiment [5] concerns the target Nuclear receptor subfamily 1 group I member 2 (Homo sapiens) (UniProt O75469). The experiment in a line: Human pregnane X receptor (PXR) small molecule agonists, qHTS assay (AID 1346982). Note: nearly all actives have a fitted effect of over 35% in size. Note: potency is the fitted concentration of half-maximal effect. The essentials:
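Agonist mode qHTS: PXR-Luc HepG2 cells plated 5 hr before DMSO-dissolved compounds were pinned in, cultured 24 hr at 37 C, 5% CO2; ONE-Glo luminescence readout.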

Experiment [6] has as its target Acetylcholinesterase (Homo sapiens) (UniProt P22303). The experiment in a line: Acetylcholinesterase (AChE) small molecule antagonists: colormetric cell-based qHTS assay (AID 1347395; calls by dose curve; note: nearly all actives have a fitted effect of over 30% in size; note: potency is the fitted concentration of half-maximal effect). A digest of the protocol:
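Quantitative HTS in attached SH-SY5Y cells: 30 min compound exposure, then 90 min with acetylthiocholine and DTNB at 37 C; colour from thiocholine reports AChE activity.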

For experiment [7] the target is unchanged. Briefly: Acetylcholinesterase (AChE) small molecule antagonists: enzyme-based qHTS assay (AID 1347397; calls by dose curve; note: nearly all actives have a fitted effect of over 55% in size). The conditions noted are these: Potency: AChE enzyme activity inhibition. A digest of the protocol: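 Recombinant human AChE (50 mU/mL) preincubated with compound 30 min at room temperature; acetylthiocholine plus DTNB then added, and thiocholine formation read colorimetrically after 10 min at room temperature. DMSO served as vehicle control.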

Experiment [8] has the same target. Briefly: Acetylcholinesterase (AChE) small molecule antagonists: fluorescence cell-based qHTS assay (AID 1347398; calls by dose curve; note: nearly all actives have a fitted effect of over 50% in size; note: potency is the fitted concentration of half-maximal effect). The conditions noted are these: Potency: AChE activity. The essentials: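 SH-SY5Y cells (2000/well), attached overnight, incubated with compound 30 min at 37 C. Acetylthiocholine plus Thiolite Green then added for 40 min at room temperature. Thiocholine fluorescence (Ex/Em 490/520 nm) reports cellular AChE activity.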

Experiment [9] has the same target. Briefly: Acetylcholinesterase (AChE) small molecule antagonists: enzyme-based qHTS assay with human liver microsomes (AID 1347399; calls by dose curve; note: nearly all actives have a fitted effect of over 60% in size). The settings on record: Potency: qHTS inhibition. The essentials:
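Recombinant human AChE (50 mU/mL in the enzyme mix) and human liver microsomes (0.25 mg/mL final) were preincubated with compound and NADPH (0.25 mg/mL final) for 30 min at 37 C. Acetylthiocholine/DTNB was then added; thiocholine was read colorimetrically after 10 min at room temperature.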

Experiment [10] addresses Cytochrome P450 2D6 (Homo sapiens) (UniProt P10635). The experiment in a line: Cytochrome P450 Family 2 Subfamily D Member 6 (CYP2D6) small molecule antagonists: luciferase reporter qHTS assay (AID 1671196). Note: nearly all actives have a fitted effect of over 50% in size. Note: potency is the fitted concentration of half-maximal effect. A digest of the protocol: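 P450-Glo format: CYP2D6 converts a proluciferin substrate to luciferin in an NADPH-driven reaction lasting 1 h at room temperature. Light output, proportional to CYP2D6 activity, reflects interference by test chemicals.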
(A reporter such as luciferase makes a cellular process visible.)

Experiment [11] deals with Cytochrome P450 2C19 (Homo sapiens) (UniProt P33261). Briefly: Cytochrome P450 Family 2 Subfamily C Member 19 (CYP2C19) small molecule antagonists: luciferase reporter qHTS assay (AID 1671197). Note: nearly all actives have a fitted effect of over 65% in size. Note: potency is the fitted concentration of half-maximal effect. The essentials:
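Light output is proportional to CYP2C19 activity: proluciferin substrate is converted to luciferin, then detected by a luciferin detection reagent that also stops the 1 h, 37C NADPH-driven reaction. Ketoconazole serves as positive control.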

Experiment [12] deals with Cytochrome P450 2C9 (Homo sapiens) (UniProt P11712). Briefly: Cytochrome P450 Family 2 Subfamily C Member 9 (CYP2C9) small molecule antagonists: luciferase reporter qHTS assay (AID 1671198). Note: nearly all actives have a fitted effect of over 50% in size. Note: potency is the fitted concentration of half-maximal effect. A digest of the protocol:
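P450-Glo proluciferin substrate with CYP2C9 enzyme; 10 min RT preincubation, then NADPH regeneration 1 h at 37C; luciferin detection reagent 20 min RT, luminescence in relative luminescence units.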

For experiment [13], the target named is Cytochrome P450 1A2 (Homo sapiens) (UniProt P05177). The experiment in a line: Cytochrome P450 Family 1 Subfamily A Member 2 (CYP1A2) small molecule antagonists: luciferase reporter qHTS assay (AID 1671199). Note: nearly all actives have a fitted effect of over 50% in size. Note: potency is the fitted concentration of half-maximal effect. A digest of the protocol: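 Inhibition of CYP1A2 conversion of proluciferin to luciferin, detected by luminescence. Reaction run 1 h at room temperature with NADPH regeneration after brief compound preincubation.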

Experiment [14] concerns the target Voltage-gated inwardly rectifying potassium channel KCNH2 (Homo sapiens) (UniProt Q12809). Briefly: Human Ether-a-go-go-Related Gene (hERG) channel small molecule antagonists: fluorescence cell-based qHTS assay (AID 1671200). Note: nearly all actives have a fitted effect of over 50% in size. Note: potency is the fitted concentration of half-maximal effect. A digest of the protocol: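 First, 1000 cells per well are seeded and cultured overnight at 37 C. Next, FluxOR II dye is loaded for 1 h at room temperature, protected from light. After 10 more minutes, stimulus is added and fluorescence is read.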

Experiment [15] deals with Cytochrome P450 3A4 (Homo sapiens) (UniProt P08684). The experiment in a line: Cytochrome P450 Family 3 Subfamily A Member 4 (CYP3A4) small molecule antagonists: luciferase reporter qHTS assay (AID 1671201). Note: nearly all actives have a fitted effect of over 50% in size. Note: potency is the fitted concentration of half-maximal effect. A digest of the protocol: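 Enzyme and proluciferin substrate are mixed with test chemicals for 10 min, then NADPH regeneration system drives turnover for 1 h at room temperature. A detection reagent halts the reaction; luminescence after 20 min gives relative activity.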

Experiment [16] can be described thus: Caspase-3/7 induction in HepG2 cells by small molecules, qHTS cell viability counter screen (AID 1346981). Note: series mostly up to about 92 µM; nearly all actives have a fitted effect of over 30% in size. The essentials: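 Steps: seed 2,000 HepG2 cells per well; incubate 5 hr at 37 C; pin-add compounds in DMSO; incubate 16 hr; add CellTiter-Fluor; after 1 hr at 37 C and 5% CO2, read fluorescence.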

Each structure is given as a SMILES string. Inconclusive results are not listed. Activity calls are given as the source filed them. Unless noted, calls come from the whole dose curve; as a rule, active = well fitted curve in the direction sought with a large enough effect in the repeat runs; inconclusive = weak or mixed curves; inactive = no such curve, though single readings can be large; an effect the other way counts as inactive or inconclusive.

Sequence of Acetylcholinesterase (Homo sapiens) (P22303 whole entry, looked up): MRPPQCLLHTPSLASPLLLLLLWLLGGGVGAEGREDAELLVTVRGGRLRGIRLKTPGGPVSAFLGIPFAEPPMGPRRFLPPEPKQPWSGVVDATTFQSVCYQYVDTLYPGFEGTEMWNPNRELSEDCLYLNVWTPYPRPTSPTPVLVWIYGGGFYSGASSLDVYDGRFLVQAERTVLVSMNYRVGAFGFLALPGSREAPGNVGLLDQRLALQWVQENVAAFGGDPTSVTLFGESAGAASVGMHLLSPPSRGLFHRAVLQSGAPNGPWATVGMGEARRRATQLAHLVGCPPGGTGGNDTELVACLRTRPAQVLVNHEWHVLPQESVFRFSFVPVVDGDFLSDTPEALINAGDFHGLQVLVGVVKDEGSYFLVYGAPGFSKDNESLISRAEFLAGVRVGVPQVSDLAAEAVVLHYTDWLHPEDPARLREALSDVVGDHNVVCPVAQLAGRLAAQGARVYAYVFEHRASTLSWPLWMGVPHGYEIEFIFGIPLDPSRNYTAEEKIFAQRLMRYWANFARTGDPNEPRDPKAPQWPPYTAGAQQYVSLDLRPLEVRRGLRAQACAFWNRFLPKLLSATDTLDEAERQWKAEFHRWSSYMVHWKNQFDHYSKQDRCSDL
Sequence of Cytochrome P450 2C19 (Homo sapiens) (P33261 whole entry, looked up): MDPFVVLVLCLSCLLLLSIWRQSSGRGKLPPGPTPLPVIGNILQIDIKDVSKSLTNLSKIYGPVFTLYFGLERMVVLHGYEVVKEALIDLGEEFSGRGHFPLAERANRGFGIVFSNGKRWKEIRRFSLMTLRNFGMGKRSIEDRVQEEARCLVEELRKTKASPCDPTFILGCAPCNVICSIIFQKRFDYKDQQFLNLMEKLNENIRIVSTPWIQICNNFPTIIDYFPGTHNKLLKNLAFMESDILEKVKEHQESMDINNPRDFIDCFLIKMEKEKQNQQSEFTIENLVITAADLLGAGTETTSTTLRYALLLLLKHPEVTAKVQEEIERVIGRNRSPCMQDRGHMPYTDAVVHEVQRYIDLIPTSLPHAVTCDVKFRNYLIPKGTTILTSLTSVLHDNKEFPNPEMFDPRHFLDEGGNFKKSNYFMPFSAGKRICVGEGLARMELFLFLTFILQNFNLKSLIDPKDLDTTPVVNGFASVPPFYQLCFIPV
Sequence of Nuclear receptor subfamily 1 group I member 2 (Homo sapiens) (O75469 whole entry, looked up): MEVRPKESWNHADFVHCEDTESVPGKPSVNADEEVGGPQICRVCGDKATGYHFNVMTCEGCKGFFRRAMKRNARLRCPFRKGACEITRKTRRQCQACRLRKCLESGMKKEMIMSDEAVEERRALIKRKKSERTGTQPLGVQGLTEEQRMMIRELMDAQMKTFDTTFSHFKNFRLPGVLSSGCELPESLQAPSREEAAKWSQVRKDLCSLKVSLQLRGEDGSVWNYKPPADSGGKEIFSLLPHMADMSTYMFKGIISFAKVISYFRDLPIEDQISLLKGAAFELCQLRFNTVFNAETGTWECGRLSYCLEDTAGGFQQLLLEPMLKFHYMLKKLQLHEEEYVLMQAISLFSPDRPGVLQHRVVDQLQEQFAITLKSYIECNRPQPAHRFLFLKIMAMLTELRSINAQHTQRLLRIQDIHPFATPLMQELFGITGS
Sequence of Cytochrome P450 1A2 (Homo sapiens) (P05177 whole entry, looked up): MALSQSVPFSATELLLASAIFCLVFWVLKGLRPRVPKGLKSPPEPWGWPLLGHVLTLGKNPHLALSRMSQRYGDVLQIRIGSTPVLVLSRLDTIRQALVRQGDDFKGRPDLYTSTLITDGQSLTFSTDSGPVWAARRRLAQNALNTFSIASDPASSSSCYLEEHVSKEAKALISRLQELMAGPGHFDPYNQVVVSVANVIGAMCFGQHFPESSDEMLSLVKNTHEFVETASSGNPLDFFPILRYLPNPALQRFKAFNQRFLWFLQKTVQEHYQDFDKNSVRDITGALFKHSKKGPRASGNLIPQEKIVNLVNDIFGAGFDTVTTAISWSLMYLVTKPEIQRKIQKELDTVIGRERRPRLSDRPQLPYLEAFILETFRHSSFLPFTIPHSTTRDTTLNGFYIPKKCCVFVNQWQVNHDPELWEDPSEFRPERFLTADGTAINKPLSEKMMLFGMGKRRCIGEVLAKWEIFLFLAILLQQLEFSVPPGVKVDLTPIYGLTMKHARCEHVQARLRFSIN
Sequence of Cytochrome P450 3A4 (Homo sapiens) (P08684 whole entry, looked up): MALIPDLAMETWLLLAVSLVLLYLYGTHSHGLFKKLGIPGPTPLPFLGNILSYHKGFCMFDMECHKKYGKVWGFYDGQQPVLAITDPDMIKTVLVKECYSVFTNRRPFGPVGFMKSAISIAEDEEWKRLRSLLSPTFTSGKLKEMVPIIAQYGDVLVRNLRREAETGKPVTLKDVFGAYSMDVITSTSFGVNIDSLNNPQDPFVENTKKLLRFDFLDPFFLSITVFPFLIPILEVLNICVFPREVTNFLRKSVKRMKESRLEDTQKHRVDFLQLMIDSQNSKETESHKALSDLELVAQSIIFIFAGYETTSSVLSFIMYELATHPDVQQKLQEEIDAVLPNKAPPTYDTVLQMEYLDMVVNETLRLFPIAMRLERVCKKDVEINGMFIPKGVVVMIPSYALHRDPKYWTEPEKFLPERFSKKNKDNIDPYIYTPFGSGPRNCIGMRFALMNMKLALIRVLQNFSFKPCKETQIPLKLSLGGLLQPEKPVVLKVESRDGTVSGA
Sequence of Cytochrome P450 2C9 (Homo sapiens) (P11712 whole entry, looked up): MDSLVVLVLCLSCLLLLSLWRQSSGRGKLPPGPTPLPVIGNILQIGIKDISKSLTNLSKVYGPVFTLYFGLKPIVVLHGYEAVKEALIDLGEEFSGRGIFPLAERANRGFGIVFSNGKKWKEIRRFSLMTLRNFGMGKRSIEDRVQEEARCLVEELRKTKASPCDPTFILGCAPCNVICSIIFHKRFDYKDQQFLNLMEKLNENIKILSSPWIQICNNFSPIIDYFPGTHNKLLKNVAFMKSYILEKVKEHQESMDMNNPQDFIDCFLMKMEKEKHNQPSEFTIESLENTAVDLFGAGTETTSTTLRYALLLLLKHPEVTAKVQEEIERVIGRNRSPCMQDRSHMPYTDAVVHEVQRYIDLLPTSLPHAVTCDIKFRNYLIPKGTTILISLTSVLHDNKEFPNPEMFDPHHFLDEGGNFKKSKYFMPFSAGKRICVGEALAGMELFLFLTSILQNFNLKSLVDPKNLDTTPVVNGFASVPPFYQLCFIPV
Sequence of Voltage-gated inwardly rectifying potassium channel KCNH2 (Homo sapiens) (Q12809 whole entry, looked up): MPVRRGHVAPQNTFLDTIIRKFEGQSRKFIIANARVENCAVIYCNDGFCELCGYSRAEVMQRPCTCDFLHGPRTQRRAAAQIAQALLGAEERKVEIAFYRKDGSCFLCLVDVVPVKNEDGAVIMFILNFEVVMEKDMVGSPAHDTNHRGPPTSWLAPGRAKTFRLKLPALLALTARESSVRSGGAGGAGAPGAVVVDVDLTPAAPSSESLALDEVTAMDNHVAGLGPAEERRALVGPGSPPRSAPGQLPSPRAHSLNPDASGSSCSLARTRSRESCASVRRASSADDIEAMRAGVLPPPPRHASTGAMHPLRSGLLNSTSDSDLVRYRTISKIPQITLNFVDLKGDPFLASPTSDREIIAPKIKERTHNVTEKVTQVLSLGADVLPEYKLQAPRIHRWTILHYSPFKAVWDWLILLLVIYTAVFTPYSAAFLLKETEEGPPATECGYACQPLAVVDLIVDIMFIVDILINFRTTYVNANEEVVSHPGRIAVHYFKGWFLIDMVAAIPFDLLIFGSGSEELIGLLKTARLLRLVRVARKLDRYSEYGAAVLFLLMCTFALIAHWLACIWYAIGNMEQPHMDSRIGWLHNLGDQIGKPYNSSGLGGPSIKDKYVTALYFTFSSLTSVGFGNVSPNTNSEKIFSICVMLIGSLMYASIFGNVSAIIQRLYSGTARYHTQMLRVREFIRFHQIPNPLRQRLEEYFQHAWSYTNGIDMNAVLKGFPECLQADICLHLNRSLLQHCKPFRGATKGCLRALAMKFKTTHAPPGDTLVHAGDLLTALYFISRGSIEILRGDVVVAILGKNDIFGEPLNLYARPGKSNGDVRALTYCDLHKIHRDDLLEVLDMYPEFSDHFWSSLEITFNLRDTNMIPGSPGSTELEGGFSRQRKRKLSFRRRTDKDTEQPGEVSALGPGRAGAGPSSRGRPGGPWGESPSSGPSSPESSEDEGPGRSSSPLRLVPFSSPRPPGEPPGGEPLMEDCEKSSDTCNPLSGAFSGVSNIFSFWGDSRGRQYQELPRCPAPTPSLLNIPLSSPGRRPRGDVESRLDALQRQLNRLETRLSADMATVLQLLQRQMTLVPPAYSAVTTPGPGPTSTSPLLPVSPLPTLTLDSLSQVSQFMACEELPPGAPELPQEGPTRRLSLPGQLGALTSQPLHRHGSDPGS
Sequence of Cytochrome P450 2D6 (Homo sapiens) (P10635 whole entry, looked up): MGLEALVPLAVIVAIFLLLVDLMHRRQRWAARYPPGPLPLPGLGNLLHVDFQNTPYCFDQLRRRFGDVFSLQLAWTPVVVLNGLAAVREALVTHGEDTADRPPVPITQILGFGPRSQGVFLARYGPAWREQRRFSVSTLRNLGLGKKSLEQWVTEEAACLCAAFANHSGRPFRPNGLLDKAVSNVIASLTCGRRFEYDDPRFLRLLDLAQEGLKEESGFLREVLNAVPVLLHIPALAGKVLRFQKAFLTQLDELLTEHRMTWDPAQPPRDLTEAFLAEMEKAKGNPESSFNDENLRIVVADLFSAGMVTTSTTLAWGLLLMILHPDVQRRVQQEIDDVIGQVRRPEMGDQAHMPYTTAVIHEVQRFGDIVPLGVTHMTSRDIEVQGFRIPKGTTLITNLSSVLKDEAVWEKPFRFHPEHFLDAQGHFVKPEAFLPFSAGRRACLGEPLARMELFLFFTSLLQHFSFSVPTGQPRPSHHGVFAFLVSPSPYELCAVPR

With `N#Cc1sc2c(=O)c3ccccc3c(=O)c=2sc1C#N`, the Potency was 9.69 µM (active) in [1]; 21.7 µM (active) in experiment [3]; 2.73 µM (active) in experiment [5]; 44.8 µM (active) in experiment [6]; 63.3 µM (active) in experiment [8]; 35.6 µM (active) in experiment [10]. Moreover, the Potency in experiment [11] was 3.99 µM (active); in experiment [12], 3.17 µM (active); in experiment [13], 31.7 µM (active); in experiment [14], 21.9 µM (active); in experiment [15], 17.8 µM (active). Also, the Potency entry in experiment [2], in [4], in [7] and in experiment [9] was “inactive” each time.
Consider `CCCCCON=O`, for which the Potency entry in experiment [1], in experiment [2], in experiment [3], in [4], in experiment [16] and in experiment [5] was “inactive” throughout. Also, the Potency result in experiment [7], in experiment [8], in [9], in experiment [10], in experiment [11] and in experiment [12] was “inactive” throughout. Besides, the Potency entry in experiment [13], in experiment [14] and in experiment [15] was “inactive” each time.
For `CCn1cc[n+](C)c1` (tested in a mixture with another compound), the Potency result in [1], in experiment [2], in experiment [3], in [4], in experiment [16] and in [5] was “inactive” in each case. For the same compound, the Potency result in experiment [10], in experiment [11], in experiment [12], in [13] and in experiment [15] was “inactive” each time.
Consider `C=CC(=O)[O][Sn]([CH2]CCC)([CH2]CCC)[CH2]CCC`, for which the Potency in experiment [1] is 0.686 µM (active); in [2], 2.43 µM (active); in [3], 0.686 µM (active); in experiment [4] it was 1.22 µM (active); in experiment [5], 0.172 µM (active); in [10] it was 1.26 µM (active). In addition, the Potency was 0.894 µM (active) in experiment [11], 12.6 µM (active) in experiment [12] and 25.2 µM (active) in experiment [15]. Further, the Potency result in experiment [6], in experiment [7], in [8] and in [9] was “inactive” in each case.
For `O=c1[nH]c(Cl)c(Cl)cc1Cl`, the Potency result in experiment [1], in experiment [2], in experiment [3], in experiment [4], in experiment [16] and in [6] was “inactive” each time. For the same compound, the Potency result in experiment [7], in experiment [8], in experiment [9], in experiment [10], in experiment [11] and in experiment [14] was “inactive” each time. Also, the Potency result in [15] is “inactive”. Also, in experiment [12], the Potency was 39.9 µM (active).
Turning to `C=CC(=C)C`, the Potency result in experiment [1], in experiment [2], in experiment [3], in experiment [4], in experiment [5] and in experiment [6] was “inactive” throughout. Moreover, the Potency entry in [7], in experiment [8], in experiment [9], in experiment [10], in experiment [11] and in experiment [12] was “inactive” throughout. Also, the Potency result in [13], in [14] and in [15] was “inactive” throughout.
Take `CN/C(=N\[N+](=O)[O-])NCc1cnc(Cl)s1`: the Potency result in [1], in experiment [2], in experiment [3], in experiment [4], in [16] and in experiment [5] was “inactive” each time. For the same compound, the Potency result in [7], in [8], in experiment [9], in experiment [10], in experiment [12] and in experiment [13] was “inactive” throughout. The Potency entry in experiment [14] and in [15] was “inactive” throughout.
For `CCCCON=O`, the Potency entry in experiment [1], in experiment [2], in experiment [3], in [4], in experiment [16] and in experiment [5] was “inactive” throughout. Further, the Potency result in experiment [7], in experiment [8], in experiment [9], in [10], in [12] and in experiment [13] was “inactive” throughout. For the same compound, the Potency entry in experiment [14] was “inactive”.
